From PubChem
Shown are actives, neighbours in structure and some others; about 2.7% of the full set was active somewhere.
a7 integrin act – integrin-mediated muscular dystrophy alleviation activation | alpha7betagal myoblasts, beta-gal FDG fluorescence, 48 h | 0.064% of 350,000 active | Potency, µM (series often up to 38.3 µM), without a hit: at the top dose activation, most hits filed as activators;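 note: 100% = response of the positive control SU9516; nearly all actives have a fitted effect of over 60% in size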
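Alpha7betagal+/- myoblasts (passage 13) were plated 16-24 hr, then exposed to compounds (1:260 dilution of DMSO stock) for 48 hours at 37C. After MPER lysis, β-galactosidase reporter activity was read as FDG fluorescence (ex 480/em 540) after 30 minutes.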
GLP1R cytotox – cytotoxicity in counter-screen for GLP-1R inverse agonists; AID 624418; HEK293 cAMP-luciferase reporter cells, luminescence, 24 h; 0.13% of 410,000 active; Potency, µM (highest dose often 38.3 µM), for the others: at the highest dose activity change, negative = inhibition, most hits filed as inhibitors;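 note: loss of luciferase light is scored as toxicity; % is set by controls: 0 for no effect and ±100 for the full control effect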
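A 23 nL compound transfer followed 12 hours of cell culture at 37 deg C; exposure then lasted 24 hr. Luciferase assay detection reagent was dispensed and plates read for luminescence after a 12 min room-temperature wait.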
GLP1R ag – agonists of human GLP-1 receptor; P43220; HEK293 GLP-1R CRE-luciferase, luminescence, 4-6 h; cells express a hypersensitive GLP-1R form; Potency, µM (titrated, usually from 45.6 µM), for the others: at the top dose activation, most hits filed as activators; 0.007% of 380,000 active; note: % of control where 0% means no effect
Target sequence (P43220 whole entry, looked up): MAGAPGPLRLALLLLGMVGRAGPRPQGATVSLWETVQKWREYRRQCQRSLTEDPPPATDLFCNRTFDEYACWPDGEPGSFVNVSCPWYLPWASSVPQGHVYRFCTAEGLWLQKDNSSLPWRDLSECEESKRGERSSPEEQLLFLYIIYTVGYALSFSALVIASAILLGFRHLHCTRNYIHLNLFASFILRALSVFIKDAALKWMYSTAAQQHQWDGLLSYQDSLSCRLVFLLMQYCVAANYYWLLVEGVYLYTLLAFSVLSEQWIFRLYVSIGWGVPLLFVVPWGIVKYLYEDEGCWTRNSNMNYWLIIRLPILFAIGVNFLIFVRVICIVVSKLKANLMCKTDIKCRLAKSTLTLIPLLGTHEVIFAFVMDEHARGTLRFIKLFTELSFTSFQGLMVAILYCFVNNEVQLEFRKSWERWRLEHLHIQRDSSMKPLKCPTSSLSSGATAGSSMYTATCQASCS
BRCA1 expr up – increases BRCA1 expression. MCF7-BRCA1-FFLuc reporter, luminescence, 48 h; response scale: scaled: vehicle 0%, 10 µM genistein 100%. Potency, µM (doses to about 46.1 µM), inactives show top-dose activation, actives largely listed as activators. 1.1% of 380,000 active. AID 624202; note: nearly all actives have a fitted effect of over 80% in size
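Luminescence from a BRCA1-driven firefly luciferase in MCF7 cells was read after 48 h compound exposure at 37 C. Data normalized against DMSO and a 10microM genistein activation control, then curve-fitted across the titration.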
GLP-1R inv ag – inverse agonists of human GLP-1 receptor | 1.6% of 410,000 active | HEK293 GLP-1R CRE-luciferase, luminescence, 24 h; GLP-1R form is constitutively active | Potency, µM (titrated, usually from 38.3 µM), for the others: at the highest dose activity change, negative = inhibition, most hits filed as inhibitors | AID 624417; note: % is set by controls: 0 for no effect and ±100 for the full control effect; nearly all actives have a fitted effect of over 55% in size
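Cells are plated, allowed 12 hours at 37 deg C, then treated with compounds for 24 hr before luciferase detection reagent is added and luminescence is read after 12 min at room temperature. The HEK293 line carries constitutively active GLP-1R with a cAMP-responsive reporter.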
An asterisk follows results filed as active; ? = inconclusive; / = no result shown; ! = not active in a repeat; [ ] = another dose, or the depositor's remark. Calls come from the whole dose curve; as a rule, active = well fitted curve in the direction sought with a large enough effect; inconclusive = small, poorly fitted or top-dose-only effect, or another doubt; inactive = no such curve, though single readings can be large; an effect the other way counts as inactive or inconclusive. Potency is the fitted concentration of half-maximal effect.

SMILES	a7 integrin act	GLP1R cytotox	GLP1R ag	BRCA1 expr up	GLP-1R inv ag
COc1ccc(NS(=O)(=O)c2cccc(C(=O)NCC(c3ccc(OC)cc3)N3CCCC3)c2)cc1 (stereo not given)	-20%	-9%	2%	-25%	?
C=CCOc1ccc(CN(C)CC(O)COc2cccc3ccccc23)cc1 (stereo not given)	-75%	?	13%	-73%	?
CCCOc1ccc(NC(=O)CC2C(=O)N(c3ccccc3)C(=O)N2Cc2ccc(F)cc2)cc1 (stereo not given)	/	0%	/	/	?
Cc1cccc(-c2noc(CN(C3CCCCC3)S(=O)(=O)c3ccc(F)cc3)n2)c1	/	3%	/	/	2%
CCCCN(Cc1ccccc1)c1ncnc2nc[nH]c12	8%	-2%	9%	13µM*	?
CSc1ccccc1OCc1cc(C(=O)NC(C)Cc2cccc(C)n2)no1 (stereo not given)	-30%	-28%	7%	?	?
CN(C)CC(=O)Nc1ccc(Oc2ccc(Cl)cc2)cc1	-55%	9%	15%	15%	5µM*
COCCNC(=O)CCCn1c(SCC(=O)Nc2cccc(C)c2)nc2c(sc3ccccc32)c1=O	/	0%	/	/	-1%
CCCCN(CCCC)c1ncnc2nc[nH]c12	-9%	-8%	8%	-21%	4.5µM*
CCOC(=O)C1=C(CN2CCN(c3ccccc3F)CC2)NC(=O)NC1c1ccc(Cl)cc1 (stereo not given)	/	-10%	-1%	4%	1%
Cc1cccc(N2CCN(C(=O)Cn3ncc4c3-c3cc(C)ccc3OC4)CC2C)c1 (stereo not given)	/	-12%	/	-18%	11µM*
OC[C@@H](O)[C@H](O)C(/C=N/Nc1ccccc1)=N\Nc1ccccc1	-2%	?	0%	-25%	2.5µM*
c1ccc(C[n+]2c(-c3ccccc3)csc2Nc2ccccc2)cc1	-11%	13%	11%	0%	-12%
CCOC(=O)C1=CN(Cc2cccc(F)c2)S(=O)(=O)NC1c1ccc(F)c(Cl)c1 (stereo not given)	-9%	0%	-1%	-27%	?
COc1cccc(NC(=O)C2CCCN(c3ncnc4onc(-c5ccc(F)cc5)c34)C2)c1 (stereo not given)	/	-7%	/	/	-12%
COc1ccc(C)cc1NC(=O)CC(=O)Nc1ccc2nc3n(c(=O)c2c1)CCCCC3	/	-1%	/	-1%	-9%
CCOc1ccccc1N1CCN(Cc2cccc(OC)c2O)CC1	-12%	5%	-3%	-27%	-24%
Cc1ccc(Cn2cc3c(n2)-c2c(oc(C(=O)Nc4ccc(F)cc4F)c2C)CC3)cc1	/	-7%	/	/	3%
COc1ccc(CNC(=O)c2cccc(-n3cnc4cccnc43)c2C)cc1	/	-2%	/	/	6%
O=C(NCc1ccco1)c1cc(-c2ccc(F)cc2)on1	-8%[7.66 µM]	2%	-14%	8.9µM*	0%
COc1ccc2c(COC(=O)c3n[nH]c4ccccc34)cc(=O)oc2c1	-2%	-13%	4%	4.5µM*	0%
Cc1ccc2c(Cl)c(C(=O)NCC3CCCO3)sc2c1 (stereo not given)	12%	20%	3%	?	0%
Cc1cc2ncc(-c3ncc(C(F)(F)F)cc3Cl)cn2n1	34%	12%	-22%	-54%	5µM*
Cc1ccccc1CN1C(=O)/C(=C\c2ccc(C(=O)NCCN3CCOCC3)cc2)Sc2ccccc21	-24%	39%	-2%	-24%	11µM*
CC(CCC(C)[n+]1cccc(C#N)c1)[n+]1cccc(C#N)c1 (stereo not given)	/	/	/	1%	/
SMILES	a7 integrin act	GLP1R cytotox	GLP1R ag	BRCA1 expr up	GLP-1R inv ag
O=C1C(Cc2ccccc2)Nc2ncnc(N3CCN(c4ccccc4)CC3)c2N1Cc1ccc(Cl)cc1 (stereo not given)	-35%	34%	-4%	-3%	11µM*
CCCCN(C(=O)Cc1cccs1)c1nnc(-c2cccnc2)s1	-1%	9%	20%	3.2µM*	32%
COc1cccc(N(C(=O)Cn2nnc(-c3ccc(C)cc3)n2)C(C(=O)NC(C)(C)C)c2c[nH]c3ccccc23)c1 (stereo not given)	14%	-15%	-11%	-62%	?
Brc1ccc(N/N=C(/N=Nc2nn[nH]n2)c2ccccc2)cc1	-17%	?	9%	-77%	1.3µM*
Cc1ccc(O)c(N=Nc2nccs2)c1	-52%	?	1%	-66%	7.1µM*
Cc1cc(-n2c(C)cc(C(=O)CCl)c2C)no1	-59%	?	-4%	-90%	10µM*
CCCCc1ccc(NC(=O)CC(C)=O)cc1	-17%	?	-10%	45%	-2%
CCOc1ccc(NC(=O)c2ccc3snnc3c2)cc1	17%	-12%	-3%	7.9µM*!	-6%
